Screening data (PubChem BioAssay)
SKOV3 invasion: blocks SKOV3ip1 adhesion and invasion in omental model. AID 1963576. 46,000 tested, 0.1% active. Potency, µM (doses to about 45.8 µM), without a hit: at the highest dose activity change, negative = inhibition, most hits filed as inhibitors. SKOV3ip1-GFP adhesion/invasion on 3D omental model, fluorescence;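 note: potency is the fitted concentration of half-maximal effect; plate controls were DMSO wells for no effect and tomatine positive control wells for full effect; nearly all actives have a fitted effect of over 65% in size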
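Primary human omental fibroblast/mesothelial 3D culture pre-formed 48 h. SKOV3ip1-GFP cells added with compounds (0.36-46 umol/L), incubated 2 h RT/16 h 37 C, fixed; GFP cells quantified at 488/509 nm.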
NTMT1 inhibitor: inhibitors of human N-terminal methyltransferase NTMT1 | Potency, µM (doses to about 114 µM), without a hit: top-dose activity change, negative = inhibition, hits mostly inhibitors | 59,000 tested, 2.5% active | AID 1645870 | NTMT1 MTase-Glo SAH luminescence, purified enzyme | Q9BV86;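 note: potency is the fitted concentration of half-maximal effect; plate controls were DMSO vehicle for no effect and no enzyme for full effect; nearly all actives have a fitted effect of over 65% in size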
Target sequence (Q9BV86 whole entry, looked up): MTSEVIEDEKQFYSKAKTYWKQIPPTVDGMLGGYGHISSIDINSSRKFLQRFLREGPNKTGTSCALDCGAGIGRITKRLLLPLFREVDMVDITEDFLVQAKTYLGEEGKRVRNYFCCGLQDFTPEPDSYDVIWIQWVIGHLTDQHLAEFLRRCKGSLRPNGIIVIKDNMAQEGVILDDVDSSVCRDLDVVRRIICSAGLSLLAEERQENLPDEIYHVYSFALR
DRV1 agonist: activates human resolvin D1 receptor GPR32; O75388; 48,000 tested, 2.5% active; CHO-K1 GPR32 beta-arrestin PathHunter luminescence, 90 min; zero percent set by DMSO-only wells; activation, % at 76.9 µM; AID 1346428;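 active = activation of at least 60% and not above a set upper limit, about 1 call in 100 departs from these limits; inconclusive = activation of 40% to 60%, or above that upper limit; inactive = activation under 40%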; note: 0% is about no effect
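CHO-K1 cells stably expressing ProLink-tagged GPR32 and Enzyme Activator-tagged beta-arrestin were seeded at 2,500 cells/well overnight, exposed to compounds for 90 min at 37 °C, then read by beta-Gal complementation chemiluminescence after 1 h detection reagent.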
FH mod: Identification of activators of human fumarate hydratase by quantitative high-throughput screening; Fumarate hydratase, mitochondrial (Homo sapiens), P07954; FH coupled MDH/diaphorase resazurin fluorescence, 15 min; Potency, µM (titrated, usually from 79.9 µM), for inactives: top-dose activity change, negative = inhibition, hits mostly inhibitors; 54,000 tested, 0.22% active; note: potency is the fitted concentration of half-maximal effect; % is set by controls: 0 for no effect and ±100 for the full control effect; the screen sought activators but most active calls are inhibition curves; nearly all actives have a fitted effect of over 45% in size
Target sequence (P07954 whole entry, looked up): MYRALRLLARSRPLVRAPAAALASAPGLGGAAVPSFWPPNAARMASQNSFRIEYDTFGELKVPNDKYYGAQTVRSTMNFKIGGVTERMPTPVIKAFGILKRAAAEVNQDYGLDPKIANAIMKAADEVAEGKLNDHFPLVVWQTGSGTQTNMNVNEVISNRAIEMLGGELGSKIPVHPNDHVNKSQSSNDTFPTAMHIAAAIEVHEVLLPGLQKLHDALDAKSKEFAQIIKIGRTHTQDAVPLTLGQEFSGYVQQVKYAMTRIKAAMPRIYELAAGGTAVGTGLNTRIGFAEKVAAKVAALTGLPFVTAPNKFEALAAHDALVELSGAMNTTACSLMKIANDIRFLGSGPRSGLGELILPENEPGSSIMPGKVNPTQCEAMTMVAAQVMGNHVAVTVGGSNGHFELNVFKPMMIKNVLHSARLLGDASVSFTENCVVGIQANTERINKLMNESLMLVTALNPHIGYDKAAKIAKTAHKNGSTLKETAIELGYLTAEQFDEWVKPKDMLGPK
Numbers without * were called inactive; i = inactive; ? = inconclusive; / = no result given; ! = a repeat was not active; [ ] = dose if it differs, or a comment. Most compounds without a hit are left out; they make up all but 3.8% or so of the library. Unless noted, calls come from the whole dose curve; as a rule, active = well fitted curve in the direction sought with a large enough effect; inconclusive = small, poorly fitted or top-dose-only effect, or another doubt; inactive = no such curve, though single readings can be large; an effect the other way counts as inactive or inconclusive.

SMILES | SKOV3 invasion | NTMT1 inhibitor | DRV1 agonist | FH mod
O=c1oc2ccccc2c(O)c1Cc1c(O)c2ccccc2oc1=O | / | -18%[57.5 µM] | -8 | -5%[53.3 µM]
O=C(O)C(=O)c1cn(Cc2ccccc2)c2ccc(-c3ccc(OC(F)(F)F)cc3)cc12 | -5% | 40µM*! | / | -13%
C[C@H](N)C(=O)c1ccccc1 | / | 112µM* | -48 | 10%[162 µM]
C[C@]12Cc3cn[nH]c3C[C@@H]1CC[C@@H]1[C@H]2CC[C@@]2(C)[C@H]1CC[C@]2(C)O | -6% | ? | / | 3%[53.3 µM]
C[C@]12Cc3nonc3C[C@@H]1CC[C@@H]1[C@@H]2CC[C@@]2(C)[C@H]1CC[C@]2(C)O | / | -15%[57.5 µM] | 65* | -11%[53.3 µM]
O=C1N[C@@H](Cc2ccccc2)CN2CCCC[C@@H]12 | / | -9%[57.5 µM] | / | 35%
C[C@]12CCC(=O)C=C1CC[C@@H]1[C@H]3CC[C@](C)(O)[C@@]3(C)CC[C@@H]12 | 1%[92.2 µM] | ? | 106* | 7%
COC(=O)[C@]12CCC(C)(C)C[C@@H]1[C@@H]1C(=O)C=C3[C@@]4(C)C=C(C#N)C(=O)C(C)(C)[C@@H]4CC[C@@]3(C)[C@]1(C)CC2 | 2.3µM* | -21%[57.5 µM] | / | -1%[53.3 µM]
O=S(=O)(O)C(F)(F)C(F)(F)C(F)(F)C(F)(F)C(F)(F)C(F)(F)C(F)(F)C(F)(F)F | / | 22µM* | ? | ?
CC1=C(O)C(=O)C=C2C1=CC=C1[C@@]2(C)CC[C@@]2(C)[C@@H]3C[C@](C)(C(=O)O)CC[C@]3(C)CC[C@]12C | 4.2µM* | 16µM*! | / | ?
NCCc1cc(O)c(O)cc1O | / | 28µM* | -19 | -10%[53.3 µM]
CCC(COC(=O)c1cc(OC)c(OC)c(OC)c1)(c1ccccc1)N(C)C (configuration not stated) | / | 19%[57.5 µM] | 97* | -2%[53.3 µM]
O=S1(=O)N(Cc2ccccc2Cl)CCCN1Cc1ccccc1Cl | 7% | 0% | -15 | -7%
O=P1(N(CCCl)CCCl)NCCCO1 (configuration not stated) | -7% | 35µM*! | 9 | 5%[53.3 µM]
Cc1c(C(=O)Nc2cccc(C(F)(F)F)c2)cc(-c2ccccc2)n1CCCN1CCOCC1 | -19% | ? | / | -17%
CCN(CC)C(=O)[C@@H]1C=C2c3cccc4[nH]cc(c34)C[C@H]2N(C)C1 | / | 56µM* | -25 | -10%[162 µM]
NC(=O)CI | / | / | -10 | 25µM*
C#CC1(O)CCC2C3CCC4=CC(=O)CCC4=C3C=CC21C (configuration not stated) | / | 6%[57.5 µM] | / | 4%
Nc1ccc(N=Nc2ccccc2)cc1 | / | 126µM* | -75 | ?
FC(F)(F)c1cccc(C2=CCN(CCc3ccc4ccccc4c3)CC2)c1 | / | 28%[57.5 µM] | 100* | -1%[53.3 µM]
Cc1ccc(NC(=O)c2cccn(Cc3ccccc3C)c2=O)c(C)c1 | -1% | 2% | -7 | 8%
O=C(O)c1cc[c]([Hg][Cl])cc1 | / | / | 19 | /
C[C@@]1(C(=O)O)CC[C@]2(C)CC[C@]3(C)C4=CC(=O)c5cc(O)c(O)cc5[C@]4(C)CC[C@@]3(C)[C@@H]2C1 | / | 8%[29.8 µM] | / | -4%[53.3 µM]
O=C(Nc1ccc(Cl)cc1C(=O)c1ccccc1)c1ccccc1Br | -3% | 3% | -24 | -23%
O=S1(=O)N(Cc2ccccc2)CCCN1Cc1ccc(F)cc1Cl | 2% | 12% | -20 | -1%
SMILES | SKOV3 invasion | NTMT1 inhibitor | DRV1 agonist | FH mod
COc1ccc(NC(=O)CCc2nc(C3=CCN(Cc4cccc(Cl)c4)CC3)no2)cc1OC | i | ? | 94* | ?
C[C@]12CCC(=O)C=C1CC[C@@H]1[C@@H]2CC[C@]2(C)C(=O)CC[C@@H]12 | / | 18%[57.5 µM] | 49 | -4%[53.3 µM]
CC(=O)[O][Hg][c]1ccccc1 | / | 2.8µM* | ? | -11%[53.3 µM]
C=CC[C@]1(O)CC[C@H]2[C@@H]3CCC4=CC(=O)CCC4=C3C=C[C@@]21C | / | 22µM* | 21 | -8%[53.3 µM]
Nc1c(C(=O)Nc2cccc(Br)c2)sc2nc3c(cc12)N1CCC3CC1 | i | ? | ? | -24%
CC1=C2[C@H]3OC(=O)[C@@H](C)[C@@H]3CC[C@@]2(C)C=CC1=O | / | 8%[57.5 µM] | 0 | 1%[53.3 µM]
c1ccc(N2CCNCC2)cc1 | / | 24%[57.5 µM] | -8 | 1%[53.3 µM]
CC(=O)OC[C@H]1O[C@@H]([S-])[C@H](OC(C)=O)[C@@H](OC(C)=O)[C@@H]1OC(C)=O.CC[PH+](CC)CC.[Au] | / | 10µM* | / | /
CC(C)[N+](C)(CCC(C(N)=O)(c1ccccc1)c1ccccc1)C(C)C | / | 40µM* | 8 | 0%[53.3 µM]
CCCN(CCC)CCc1c[nH]c2ccccc12 | / | -9% | -4 | -5%
CCOC(=O)CC(SP(=S)(OC)OC)C(=O)OCC (configuration not stated) | / | 32µM*! | -24 | 2%[53.3 µM]
C[C@]12CC[C@H](O[C@@H]3O[C@H](CO)[C@@H](O)[C@H](O)[C@H]3O)CC1=CC[C@@H]1C2CC[C@]2(C)[C@@H](C3=CC(=O)OC3)CC[C@]12O (some centres not stated) | / | 7%[12.6 µM] | / | 0%[20.6 µM]
Nc1c(C(=O)Nc2ccc(Cl)c(C(F)(F)F)c2)sc2nc3c(cc12)N1CCC3CC1 | i | -2% | ? | -20%
CN1CCCCC1Cn1cc(C(=O)c2cc([N+](=O)[O-])ccc2I)c2ccccc21 (configuration not stated) | / | 4%[57.5 µM] | / | -9%
Cc1ccc(-n2c(/C=C/c3ccc(Br)s3)nc3ccccc3c2=O)cc1 | 20% | 0% | 15 | 11%
CCC1C(=O)OCC1Cc1cncn1C (configuration not stated) | / | 29%[57.5 µM] | -11 | 4%[53.3 µM]
CCCC[N+]1(C)C2CC(OC(=O)[C@H](CO)c3ccccc3)CC1C1OC12 (some centres not stated) | / | / | -3 | -6%[53.3 µM]
C=C(CO)C(=O)O[C@H]1CC(=C)[C@@H]2C[C@H](O)C(=C)[C@@H]2[C@H]2OC(=O)C(=C)[C@@H]21 | / | -7%[29.8 µM] | / | 3%[53.3 µM]
CC[n+]1c(-c2ccccc2)c2cc(N)ccc2c2ccc(N)cc21 | / | 28µM* | -44 | -24%[53.3 µM]
Nc1c(C(=O)Nc2ccc(Cl)cc2)sc2nc3c(cc12)N1CCC3CC1 | -15% | ? | 77* | -3%
C[C@]12CC[C@H](O)CC1=CC[C@@H]1[C@@H]2CC[C@]2(C)C(=O)CC[C@@H]12 | / | 2%[57.5 µM] | 73* | -1%
CC(C)(O)C=CC(=O)[C@](C)(O)[C@H]1[C@H](O)C[C@]2(C)[C@@H]3CC=C4[C@@H](C=C(O)C(=O)C4(C)C)[C@]3(C)C(=O)C[C@@]12C | 1µM* | 28%[57.5 µM] | / | 6%[53.3 µM]
c1ccc(CN2CCNCC2)cc1 | / | 100µM* | -12 | 31%[162 µM]
O=C1CN=C(c2ccccc2Cl)c2cc(Cl)ccc2N1Cc1cccc(Cl)c1 | ? | 8% | -17 | -19%
COc1ccc(CC2C(=O)NC(C)C(=O)N(C)C3Cc4ccc(cc4)Oc4cc(ccc4OC4OC(CO)C(O)C(O)C4O)CC(C(=O)NC(C)C(=O)NC(CCC(=O)O)C(=O)N2C)N(C)C3=O)cc1 (configuration not stated) | / | -2%[12.6 µM] | / | -2%[20.6 µM]
